The source of these data is PubChem BioAssay (Tox21).

The target of test [1] is Progesterone receptor (Homo sapiens) (UniProt P06401). Nature of the test: qHTS assay to identify small molecule agonists of the progesterone receptor (PR) signaling pathway (AID 1346784; calls by dose curve; further: nearly all actives have a fitted effect of over 30% in size). In a few lines:
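PR-UAS-bla HEK 293T cells carrying a UAS-driven beta-lactamase reporter were seeded in medium with 2% charcoal-stripped FBS, preincubated 6 hr at 37C, then exposed to compounds in DMSO for 16 hr; agonism was read by LiveBLAzer B/G FRET fluorescence.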

Test [2] shares this target. Nature of the test: qHTS assay to identify small molecule antagonists of the progesterone receptor (PR) signaling pathway (AID 1346795; active means well fitted inhibition curve with a large enough effect in the signal ratio in the repeat runs, not every such curve was filed as active; the % refers to the signal ratio; further: potency means the concentration at half of the fitted maximal effect). In a few lines:
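PR-UAS-bla HEK293T cells carrying a UAS-driven beta-lactamase reporter were plated in medium with 2% charcoal-stripped FBS and rested 6 hr at 37C. Compounds were added with 1 nM R5020 (final) for 16 hr, then FRET substrate loaded 2 hr at room temperature.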
For orientation: In qHTS, concentration-response curves come from the screen itself.

Test [3] can be described thus: qHTS assay to identify small molecule antagonists of the progesterone receptor (PR) signaling pathway - cell viability counter screen (AID 1346798). Further: nearly all actives have a fitted effect of over 50% in size. Further: potency means the concentration at half of the fitted maximal effect. On activity change, negative = cytotoxicity: series mostly up to about 92 µM. In a few lines:
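PR-UAS-bla HEK293T cells in medium with 2% charcoal-stripped FBS were treated with compounds plus R5020 for 16 hr at 37C. Cell viability was then read by CellTiter-Glo luminescence after 30 min at room temperature in the same wells.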

A short description of test [4]: qHTS assay to identify small molecule agonists of the progesterone receptor (PR) signaling pathway - cell viability counter screen (AID 1346799; calls by dose curve; further: nearly all actives have a fitted effect of over 45% in size; further: potency means the concentration at half of the fitted maximal effect). The essentials: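 PR-UAS-bla HEK293T cells, 3,000 per well in medium with 2% charcoal-stripped FBS, were preincubated 6 hr at 37C, then exposed to compounds for 16 hr; viability was read as CellTiter-Glo luminescence after 30 min at room temperature.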

Test [5] can be described thus: qHTS assay to identify small molecule agonists of the TGF-beta/Smad signaling pathway - cell viability counter screen (AID 1346829). Further: top concentration of the series differs between compounds; nearly all actives have a fitted effect of over 45% in size. In a few lines: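 In parallel with the Smad reporter read, viability of HEK 293T cells stably carrying SBE-bla is quantified by ATP luminescence following 5 hr compound treatment.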
Test [6] can be described thus: qHTS assay to identify small molecule agonists of the TGF-beta/Smad signaling pathway (AID 1346859; active means well fitted activation curve with a large enough effect in the signal ratio in the repeat runs, not every such curve was filed as active; the % refers to the signal ratio; further: series mostly up to about 77 µM). In a few lines: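 HEK 293T cells stably carrying a beta-lactamase reporter driven by the Smad binding element were seeded overnight, exposed to DMSO-dissolved compounds for 5 hr at 37 C, 5% CO2, then loaded with FRET substrate for 2 hr at room temperature.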
The target in test [7] is Thyrotropin-releasing hormone receptor (Homo sapiens) (UniProt P34981). Nature of the test: qHTS assay to identify small molecule antagonists of the thyrotropin-releasing hormone receptor (TRHR) signaling pathway (AID 1346877; active means well fitted inhibition curve with a large enough effect in the repeat runs, not every such curve was filed as active; further: series mostly up to about 51 µM). In a few lines: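 Antagonism is measured as suppression of the calcium response to 1 nM TRH in TRHR-HEK293 cells that have been dye-loaded for 2 h at 37 °C after overnight plating. Each compound is tested at 15 concentrations in triplicate.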
Chain of Thyrotropin-releasing hormone receptor (Homo sapiens) (P34981 whole entry, looked up): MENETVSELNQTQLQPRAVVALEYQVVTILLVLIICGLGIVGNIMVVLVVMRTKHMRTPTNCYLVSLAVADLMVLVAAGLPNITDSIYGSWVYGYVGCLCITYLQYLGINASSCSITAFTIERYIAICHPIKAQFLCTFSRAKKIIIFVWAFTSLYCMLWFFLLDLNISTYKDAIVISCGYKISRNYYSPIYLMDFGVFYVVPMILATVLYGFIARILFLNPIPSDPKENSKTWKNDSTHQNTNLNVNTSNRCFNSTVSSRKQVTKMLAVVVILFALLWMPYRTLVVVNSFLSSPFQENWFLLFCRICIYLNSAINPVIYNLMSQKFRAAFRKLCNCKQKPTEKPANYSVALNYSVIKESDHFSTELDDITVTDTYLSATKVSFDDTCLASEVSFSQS

For test [8] the target is unchanged. Nature of the test: qHTS assay to identify small molecule agonists of the thyrotropin-releasing hormone receptor (TRHR) signaling pathway (AID 1346891; calls by dose curve; further: series mostly up to about 58 µM). In a few lines:
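TRHR-expressing HEK293 cells were plated 18 h at 37 °C/5% CO2, loaded with calcium dye 2 h at 37 °C, then given compound in DMSO; fluorescence was read kinetically for 3 min at 1 s intervals.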

Test [9] in a line: Caspase-3/7 induction in HepG2 cells by small molecules, qHTS assay (AID 1346978). Further: nearly all actives have a fitted effect of over 15% in size. The essentials: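 Caspase-3/7 induction was measured by Caspase-Glo 3/7 luminescence (30 min, room temperature) after a 17 hr compound exposure of wild-type HepG2 cells seeded at 2,000 per well and pre-incubated 5 hr.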
Test [10] in a line: Caspase-3/7 induction in CHO-K1 cells by small molecules, qHTS assay (AID 1346980). Further: nearly all actives have a fitted effect of over 15% in size. The essentials:
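Luminescent Caspase-Glo 3/7 read (30min, room temperature) quantified apoptosis induction. Cells were wild-type CHO-K1, treated with compound for 17hr at 37 C and 5% CO2.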

Test [11] can be described thus: Caspase-3/7 induction in HepG2 cells by small molecules, qHTS cell viability counter screen (AID 1346981). Further: series mostly up to about 92 µM; nearly all actives have a fitted effect of over 30% in size. In a few lines: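 Cell viability is measured as a cytotoxicity counter screen alongside the Caspase-Glo 3/7 readout in identical wells. Wild-type HepG2 cells are treated with test compounds for 16 hr at 37 C before CellTiter-Fluor addition and a 1-hr incubation.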

Test [12] deals with Nuclear receptor subfamily 1 group I member 2 (Homo sapiens) (UniProt O75469). The test can be described thus: Human pregnane X receptor (PXR) small molecule agonists, qHTS assay (AID 1346982). Further: nearly all actives have a fitted effect of over 35% in size. The essentials:
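Cells: HepG2 stably carrying PXR-Luc. Medium held 5% charcoal-stripped FBS. Compounds in DMSO added after 5 hr plating, incubated 24 hr, then luminescence quantified with ONE-Glo.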

In test [13] the target is Nuclear receptor subfamily 1 group I member 2 (Rattus norvegicus) (UniProt Q9R1A7). The test can be described thus: Rat pregnane X receptor (rPXR) activation by small molecules, qHTS assay (AID 1346983). Further: nearly all actives have a fitted effect of over 20% in size. The following applies: rPXR luciferase reporter cells, One-Glo luminescence, 24 h; max activation: hits give high values. In a few lines: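 Luminescent readout (One-Glo luciferase, 30 min room temperature) followed 24 hr compound treatment at 37 C of rPXR cells plated 2,000 per well and preincubated 5hr; qHTS format with compounds delivered in DMSO.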
Chain of Nuclear receptor subfamily 1 group I member 2 (Rattus norvegicus) (Q9R1A7 whole entry, looked up): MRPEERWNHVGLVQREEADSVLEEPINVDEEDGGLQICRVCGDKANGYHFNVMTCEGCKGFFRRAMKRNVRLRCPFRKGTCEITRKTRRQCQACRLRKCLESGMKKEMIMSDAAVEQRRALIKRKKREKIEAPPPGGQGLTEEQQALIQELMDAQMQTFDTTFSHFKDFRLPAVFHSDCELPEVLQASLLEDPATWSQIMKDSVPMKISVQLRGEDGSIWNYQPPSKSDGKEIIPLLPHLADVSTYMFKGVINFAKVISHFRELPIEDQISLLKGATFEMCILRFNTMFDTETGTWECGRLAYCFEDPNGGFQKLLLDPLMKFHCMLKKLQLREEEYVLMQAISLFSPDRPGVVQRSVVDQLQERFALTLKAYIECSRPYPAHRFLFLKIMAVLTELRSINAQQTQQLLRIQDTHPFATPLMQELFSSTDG

The target in test [14] is Nuclear receptor subfamily 1 group I member 2 (Homo sapiens) (UniProt O75469). Nature of the test: CYP3A4 induction through human pregnane X receptor (PXR) by small molecules, qHTS assay (AID 1346984). Further: nearly all actives have a fitted effect of over 40% in size. The essentials:
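Quantitative HTS in DPX-2 cells, i.e. HepG2 transfected with PXR response element and CYP3A4-promoter luciferase. Compounds in DMSO incubated 24hr at 37C; then P450-Glo CYP3A4 substrate, 3uM final, 3hr; One-Glo luminescence.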

Test [15] has the same target. The test can be described thus: Human pregnane X receptor (PXR) activation by small molecules, qHTS assay (AID 1346985). Further: nearly all actives have a fitted effect of over 40% in size. In a few lines: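 DPX-2 cells (HepG2 co-transfected with a PXR response element and a CYP3A4-promoter luciferase construct) were seeded at 2,000 per well, rested 5 hr at 37C, then exposed to DMSO-dissolved compounds for 24 hr. Activation was read as luciferase luminescence.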

Test [16] has as its target Cytochrome P450 2D6 (Homo sapiens) (UniProt P10635). The test can be described thus: Cytochrome P450 Family 2 Subfamily D Member 6 (CYP2D6) small molecule antagonists: luciferase reporter qHTS assay (AID 1671196). Further: nearly all actives have a fitted effect of over 50% in size. Further: potency means the concentration at half of the fitted maximal effect. On activity change, negative = inhibition: series mostly up to about 120 µM. In a few lines:
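Enzyme and proluciferin substrate were first combined with test chemical for 10 min at room temperature. Adding NADPH regeneration solution started a 1 h reaction, stopped with luciferin detection reagent and read by luminescence 20 min later.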

For test [17], the target named is Cytochrome P450 2C19 (Homo sapiens) (UniProt P33261). Nature of the test: Cytochrome P450 Family 2 Subfamily C Member 19 (CYP2C19) small molecule antagonists: luciferase reporter qHTS assay (AID 1671197). Further: nearly all actives have a fitted effect of over 65% in size. Further: potency means the concentration at half of the fitted maximal effect. On activity change, negative = inhibition: series mostly up to about 120 µM. In a few lines:
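Compounds were tested on CYP2C19 activity via proluciferin conversion to luciferin. The 37C, 1 h reaction followed NADPH addition; detection reagent stopped it.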
A general note: In a reporter assay the amount or activity of a reporter protein is the signal.

Test [18] can be described thus: Human pregnane X receptor (PXR) small molecule agonists, qHTS cell viability counter screen (AID 1346977). Further: nearly all actives have a fitted effect of over 50% in size. In a few lines:
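PXR-Luc HepG2 cells in medium with 5% charcoal-stripped FBS were pre-incubated 5hr, then exposed to compounds for 24hr at 37C. Viability was read in the same wells by CellTiter-Fluor fluorescence, reagent added after 23hr with a 1hr incubation.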

Test [19] can be described thus: Caspase-3/7 induction in CHO-K1 cells by small molecules, qHTS cell viability counter screen (AID 1346979). Further: nearly all actives have a fitted effect of over 35% in size. Further: potency means the concentration at half of the fitted maximal effect. In a few lines: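 Wild-type CHO-K1 cells were seeded at 1,500 per well, rested 5hr at 37 C, then exposed to compounds in DMSO. After 16hr, CellTiter-Fluor reagent was added and fluorescence read 1hr later as the viability measure.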
Test [20] can be described thus: qHTS assay to identify small molecule antagonists of the TGF-beta/Smad signaling pathway - cell viability counter screen (AID 1346824). Further: nearly all actives have a fitted effect of over 50% in size. The essentials: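 Cytotoxicity counter-screen run in the same wells as the beta-lactamase Smad reporter read: CellTiter-Glo luminescence after 30 min at room temperature. HEK 293T SBE-bla cells had 5 hr compound exposure at 37 C with TGF-beta1 (0.25 ng/mL stock).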

Unmarked numbers belong to inactive results. Inconclusive results are not listed. Activity calls are given as the source filed them. Unless noted, the call rests on the fitted dose curve; in most records, active means well fitted curve in the direction sought with a large enough effect in the repeat runs; inconclusive means weak or mixed curves; inactive means no such curve, though single readings can be large; an effect the other way counts as inactive or inconclusive.
On the % scale 0 is the no-effect control and ±100 the full control effect.

Chain of Cytochrome P450 2C19 (Homo sapiens) (P33261 whole entry, looked up): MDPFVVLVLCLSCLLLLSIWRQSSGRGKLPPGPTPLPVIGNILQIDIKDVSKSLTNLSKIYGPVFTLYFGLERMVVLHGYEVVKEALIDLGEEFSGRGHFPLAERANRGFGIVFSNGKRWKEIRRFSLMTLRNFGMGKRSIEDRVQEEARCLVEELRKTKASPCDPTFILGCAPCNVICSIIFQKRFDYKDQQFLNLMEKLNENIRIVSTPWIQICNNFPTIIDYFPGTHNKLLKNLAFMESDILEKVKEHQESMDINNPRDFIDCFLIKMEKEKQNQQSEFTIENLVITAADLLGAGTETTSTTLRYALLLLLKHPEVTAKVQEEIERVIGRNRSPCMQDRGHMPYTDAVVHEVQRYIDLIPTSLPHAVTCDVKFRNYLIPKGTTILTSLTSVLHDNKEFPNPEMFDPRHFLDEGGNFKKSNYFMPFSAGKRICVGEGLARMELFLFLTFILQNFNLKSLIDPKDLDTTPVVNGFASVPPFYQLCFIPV
Chain of Cytochrome P450 2D6 (Homo sapiens) (P10635 whole entry, looked up): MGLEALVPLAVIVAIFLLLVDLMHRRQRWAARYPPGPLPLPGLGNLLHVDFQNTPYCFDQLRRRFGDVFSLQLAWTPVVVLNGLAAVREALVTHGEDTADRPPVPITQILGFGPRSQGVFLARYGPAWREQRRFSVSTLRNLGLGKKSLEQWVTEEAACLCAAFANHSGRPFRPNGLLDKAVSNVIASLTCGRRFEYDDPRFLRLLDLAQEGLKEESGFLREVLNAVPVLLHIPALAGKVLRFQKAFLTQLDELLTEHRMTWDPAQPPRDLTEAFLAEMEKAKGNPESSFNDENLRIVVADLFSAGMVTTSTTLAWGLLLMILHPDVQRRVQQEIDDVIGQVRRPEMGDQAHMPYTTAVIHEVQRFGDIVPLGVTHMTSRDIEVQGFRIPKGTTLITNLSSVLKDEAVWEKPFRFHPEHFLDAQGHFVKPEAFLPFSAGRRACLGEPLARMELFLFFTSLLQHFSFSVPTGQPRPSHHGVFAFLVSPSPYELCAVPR
Chain of Progesterone receptor (Homo sapiens) (P06401 whole entry, looked up): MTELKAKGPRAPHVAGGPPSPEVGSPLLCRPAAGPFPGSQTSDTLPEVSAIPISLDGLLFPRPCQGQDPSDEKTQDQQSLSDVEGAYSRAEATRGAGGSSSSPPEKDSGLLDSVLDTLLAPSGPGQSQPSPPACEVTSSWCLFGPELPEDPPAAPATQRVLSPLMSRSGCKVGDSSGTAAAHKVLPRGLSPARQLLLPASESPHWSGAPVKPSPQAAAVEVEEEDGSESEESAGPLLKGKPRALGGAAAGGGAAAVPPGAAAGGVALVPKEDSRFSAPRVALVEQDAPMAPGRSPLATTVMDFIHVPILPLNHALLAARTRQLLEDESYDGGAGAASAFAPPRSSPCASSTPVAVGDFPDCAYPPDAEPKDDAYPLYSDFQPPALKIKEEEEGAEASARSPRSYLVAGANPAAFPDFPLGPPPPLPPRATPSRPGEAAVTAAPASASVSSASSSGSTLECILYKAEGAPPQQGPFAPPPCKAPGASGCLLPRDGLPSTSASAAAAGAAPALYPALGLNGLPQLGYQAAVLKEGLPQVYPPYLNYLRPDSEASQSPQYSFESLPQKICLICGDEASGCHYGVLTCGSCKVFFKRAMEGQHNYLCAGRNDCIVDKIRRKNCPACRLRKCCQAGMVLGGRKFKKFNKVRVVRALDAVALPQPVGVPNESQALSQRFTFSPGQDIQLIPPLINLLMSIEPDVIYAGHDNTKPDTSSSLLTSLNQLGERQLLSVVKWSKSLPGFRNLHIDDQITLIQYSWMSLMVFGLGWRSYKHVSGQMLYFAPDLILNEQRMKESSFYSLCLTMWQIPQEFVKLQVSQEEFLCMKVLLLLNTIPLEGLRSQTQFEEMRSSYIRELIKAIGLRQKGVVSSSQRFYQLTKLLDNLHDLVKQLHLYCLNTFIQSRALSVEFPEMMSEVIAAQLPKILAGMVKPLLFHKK
Chain of Nuclear receptor subfamily 1 group I member 2 (Homo sapiens) (O75469 whole entry, looked up): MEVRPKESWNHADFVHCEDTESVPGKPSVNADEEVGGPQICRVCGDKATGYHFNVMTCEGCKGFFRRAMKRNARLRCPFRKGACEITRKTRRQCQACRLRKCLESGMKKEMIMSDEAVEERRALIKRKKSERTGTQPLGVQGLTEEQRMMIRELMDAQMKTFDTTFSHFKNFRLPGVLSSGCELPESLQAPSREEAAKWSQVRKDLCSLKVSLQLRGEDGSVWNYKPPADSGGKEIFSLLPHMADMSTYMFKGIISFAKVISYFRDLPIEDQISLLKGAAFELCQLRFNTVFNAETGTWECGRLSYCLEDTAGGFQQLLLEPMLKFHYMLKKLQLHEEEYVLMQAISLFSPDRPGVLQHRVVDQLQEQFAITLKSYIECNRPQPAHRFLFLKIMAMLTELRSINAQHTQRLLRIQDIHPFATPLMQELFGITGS

On to `CCCN(CCc1cccs1)[C@H]1CCc2c(O)cccc2C1`, for which the result in [1] was inactive. Also, the Potency in test [2] was 29.8 µM (active); in test [16], 0.389 µM (active); in [17], 2.45 µM (active). The Potency entry in [3], in test [4], in [5], in [6], in [7] and in [8] was “inactive” in each case. Further, the Potency entry in test [9], in [10], in test [11], in [12], in [14] and in test [15] was “inactive” in each case. For the same molecule, the max activation in test [13] is -1.95%.

As to `COc1ccccc1C=O`, the molecule was classed as inactive in [1]. The Potency entry in [2], in [3], in [4], in [5], in test [6] and in test [18] was “inactive” throughout. The Potency entry in [9], in test [19], in test [10], in test [11], in test [12] and in [16] was “inactive” in each case. For the same molecule, in test [17], the Potency result is “inactive”.

For the molecule `CCC(=O)CC(C)CC` (centres undefined), the activation in test [1] is -0.264% [at 0.349 µM]; in [6] it was -0.839% [at 0.29 µM]; in [12] it was 2.33% [at 0.349 µM]. Further, the activity change, negative = inhibition is 2.97% [at 0.348 µM] in [2] and -5.38% [at 0.435 µM] in [17]. Besides, the activity change, negative = cytotoxicity in test [3] is -3.42% [at 0.348 µM]; in [4] it was 1.66% [at 0.349 µM]; in [5] it was 3.15% [at 0.29 µM]; in test [18] it was 0.0659% [at 0.349 µM]; in test [19] it was 4.19% [at 0.349 µM]; in test [11], 6.32% [at 0.349 µM]. For the same molecule, the caspase activation in [9] is 1.2% [at 0.349 µM]. Further, the caspase-3/7 activation in test [10] is 0.142% [at 0.349 µM].

For the molecule `Clc1ccc(C(Cn2ccnc2)OCc2ccsc2Cl)c(Cl)c1` (centres undefined), the molecule was classed as inactive in test [1]. Further, the Potency in test [2] was 3.35 µM (active); in [3], 6.68 µM (active); in test [4], 8.41 µM (active); in test [19], 21.1 µM (active); in test [16], 3.47 µM (active); in test [17], 0.347 µM (active). The Potency result in test [20], in test [5], in test [7], in [8], in test [9] and in [10] was “inactive” throughout.

For `NC(=O)c1ccccc1N`, the outcome in test [1] was inactive. Also, the Potency entry in test [2], in test [3], in test [4], in [5], in [6] and in test [7] was “inactive” throughout. The Potency result in test [18], in test [9], in [19], in test [10], in test [11] and in test [12] was “inactive” each time. In addition, the Potency in [17] was 35.8 µM (active).

Turning to `CC1=CCC(=O)O1`, the outcome in [1] was inactive. The Potency entry in [2], in test [3], in [4], in test [20], in test [5] and in [6] was “inactive” throughout. For the same molecule, the Potency entry in test [18], in [9], in test [19], in [10], in test [12] and in [16] was “inactive” each time. In addition, in [17], the Potency result was “inactive”.

Take `CC1(C)C(=O)N(CO)C(=O)N1CO`: the call in [1] was inactive. In addition, the Potency result in test [2], in [3], in [4], in test [5], in test [6] and in [7] was “inactive” throughout. Also, the Potency result in test [18], in [9], in test [19], in test [10], in test [11] and in test [12] was “inactive” each time. Also, the Potency result in test [16] was “inactive”.
